Assay outcomes as filed in PubChem BioAssay.
FLuc modulator = qHTS profiling assay for firefly luciferase inhibitor/activator using purifed enzyme and Km concentrations of substrates (counterscreen for miR-21 project). AID 588342, 2011. purified FLuc, Km substrates, luminescence inhibition. 360,000 compounds, 6.9% hits. Luciferin 4-monooxygenase (Photinus pyralis), P08659. Potency, µM (titrated, usually from 57.5 µM), most hits filed as inhibitors; further: nearly all actives have a fitted effect of over 55% in size
Target sequence (P08659 whole entry, looked up): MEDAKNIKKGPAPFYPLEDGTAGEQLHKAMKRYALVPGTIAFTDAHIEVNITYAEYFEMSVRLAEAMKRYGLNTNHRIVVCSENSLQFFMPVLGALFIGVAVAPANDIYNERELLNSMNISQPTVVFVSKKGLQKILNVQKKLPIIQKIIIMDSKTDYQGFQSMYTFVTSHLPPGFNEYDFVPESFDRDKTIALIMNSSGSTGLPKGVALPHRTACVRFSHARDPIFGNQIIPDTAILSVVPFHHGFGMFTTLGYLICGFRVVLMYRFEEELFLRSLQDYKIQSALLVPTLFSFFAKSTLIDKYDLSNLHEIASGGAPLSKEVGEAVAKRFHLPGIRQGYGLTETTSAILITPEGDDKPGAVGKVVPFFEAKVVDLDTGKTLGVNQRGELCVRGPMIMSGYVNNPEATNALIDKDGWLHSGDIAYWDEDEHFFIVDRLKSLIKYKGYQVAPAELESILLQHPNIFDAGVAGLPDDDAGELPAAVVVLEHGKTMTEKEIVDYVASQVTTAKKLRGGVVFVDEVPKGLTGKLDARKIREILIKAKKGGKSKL
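Purified P. pyralis luciferase, 10 nM final, with Km-level 10 uM D-luciferin and 10 uM ATP in 50 mM Tris acetate pH 7.5, 10 mM Mg acetate, 0.01% Tween-20, 0.05% BSA; 6-point qHTS titration about 60 µM downward; luminescence read.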
ELG1 genotox = qHTS screen for small molecules that induce genotoxicity in human embryonic kidney (HEK293T) cells expressing luciferase-tagged ELG1 | HEK293T ELG1-luciferase reporter, luminescence, 16 h | Potency, µM (series often up to 46 µM), most hits filed as activators | 330,000 compounds, 1.3% hits | AID 504466, 2011; further: nearly all actives have a fitted effect of over 60% in size
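HEK293T cells expressing luciferase-tagged ELG1 were exposed to compound or DMSO vehicle for 16 hr at 37 °C and 5% CO2. Luciferase activity was then measured with ONE-Glo after 30 min at room temperature.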
Rab9 promoter act = qHTS Assay for Rab9 Promoter Activators | 320,000 compounds, 2.8% hits | Huh7 Rab9 promoter-luciferase reporter, luminescence, 24 h | Potency, µM (titrated, usually from 9.22 µM), actives largely listed as activators | AID 485297, 2010; further: nearly all actives have a fitted effect of over 60% in size
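Quantitative HTS format; Huh7 Rab9-luciferase reporter cells (1500/well) receive compound 2 h post-plating, incubate 24 h at 37 °C, then get luciferase reagent for 10 min before luminescence reading.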
NPC1 promoter act = qHTS Assay for NPC1 Promoter Activators | Huh7 NPC1 promoter luciferase reporter, 24 h | Potency, µM (doses to about 9.22 µM), usual class: activators | 320,000 compounds, 2.4% hits | AID 485313, 2010; further: nearly all actives have a fitted effect of over 60% in size
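In 1536-well qHTS, Huh7 cells harboring an NPC1 promoter–luciferase construct received compound for 24 h; activation was quantified by luminescence following luciferase reagent addition.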
ELG1 DNA repair = qHTS screen for small molecules that inhibit ELG1-dependent DNA repair in human embryonic kidney (HEK293T) cells expressing luciferase-tagged ELG1 | HEK293T ELG1-luciferase reporter, luminescence, 16 h; DNA damage induced by 5-fluorouridine | AID 504467, 2011 | Potency, µM (top dose mostly 46.1 µM), most hits filed as inhibitors | 330,000 compounds, 2.3% hits; further: nearly all actives have a fitted effect of over 55% in size
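Step one: seed 2,000 cells per well. Step two: pin-transfer compound or DMSO alongside 5-fluorouridine. Step three: incubate 16 hr, 37 °C, 5% CO2. Step four: add ONE-Glo, wait 30 min, read luminescence.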
SMN2 splice enh = qHTS Assay for Enhancers of SMN2 Splice Variant Expression. HEK293 SMN2-luciferase splicing reporter, luminescence, 30-36 h. Potency, µM (highest dose often 46.1 µM), usual class: activators. 210,000 compounds, 2.8% hits. AID 1458, 2008; further: nearly all actives have a fitted effect of over 55% in size
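HEK293 cells carry an SMN2 […]–luciferase reporter in which exon 7 inclusion puts luciferase in frame. Cells were plated 10-12 h before compound addition, then incubated 30-36 h at 37C. ONE-Glo luminescence was read; sodium butyrate at 4.5 mM final served as control.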
Hits are given with their value; - = inactive; ? = inconclusive; . = not tested or not shown; [ ] = remark or other dose. Compounds with a hit are over-represented: about 9.3% of the library has one in this group of screens. The call rests on the fitted dose curve; in most records, active means well fitted curve in the direction sought with a large enough effect; inconclusive means small, poorly fitted or top-dose-only effect, or another doubt; inactive means no such curve, though single readings can be large; an effect the other way counts as inactive or inconclusive.

SMILES	FLuc modulator	ELG1 genotox	Rab9 promoter act	NPC1 promoter act	ELG1 DNA repair	SMN2 splice enh
Cc1cccc(NC(=O)/C=C/c2cccs2)n1	4.8µM	?	2.5µM	2.8µM	?	3.2µM
Cc1ccc2nc(NC(=O)CCCc3nc4ccccc4s3)sc2c1	17µM	?	-	-	?	-
COc1ccc(NC(=O)Cc2csc(C)n2)cc1	-	.	.	.	.	-
COc1ccc2oc(=O)c(C(=O)OCC(=O)c3ccc([N+](=O)[O-])cc3)cc2c1	-	-	-	-	-	-
Fc1ccc(C(c2nnnn2Cc2cccs2)N2CCN(C3CCCCC3)CC2)cc1 (centres undefined)	-	-	-	-	-	?
c1ccc2oc(SCc3cn4ccccc4n3)nc2c1	9.53µM	4.61µM	1.12µM	1.41µM	?	14.1µM
CCCCNC(=O)CCC(=O)Nc1ccc2nc(N3CCCCC3)cc(C)c2c1	15µM	-	?	?	?	7.1µM
CCn1c(/C=C/c2ccccc2Cl)nc2ccccc2c1=O	27µM	-	-	-	?	.
COc1cccc(/C=N/c2oc(-c3ccccc3)cc2C#N)c1O	?	-	-	-	?	-
COc1ccc(-c2csc(/C(C#N)=C/Nc3ccc4c(c3)OCCO4)n2)cc1	-	-	-	-	?	-
Cc1ccc(C(=O)Nc2ccnc(-c3cccnc3)n2)cc1	?	-	-	-	?	-
CC(C)CC(NC(=O)C1CCC(C)CC1)C(=O)Nc1ccc2c(c1)OCCO2 (centres undefined)	16.9µM	?	-	-	?	-
COc1ccc(NC(=O)/C=C/c2cccc(F)c2)cn1	7.6µM	?	2.2µM	2µM	?	11µM
CN(C(=O)c1cc2c(=O)n3ccccc3nc2n1C)C1CCCCC1	12µM	4.6µM	3.2µM	2µM	?	.
Cc1ccc(OCc2nnc(-c3ccccc3)o2)cc1	17µM	.	.	.	.	-
CCn1c(SCC(=O)Nc2ccc(F)cc2)nc2ccccc2c1=O	-	-	-	-	-	.
CCOc1ccc(S(=O)(=O)N2CCN(c3c(C)cccc3C)CC2)c2ccccc12	-	.	.	.	.	-
O=c1cc(-c2ccccc2Cl)oc2c(Br)ccc(O)c12	12µM	?	3.5µM	?	?	10µM
CCc1ccc(C(C)NC(=O)c2ccncc2)cc1 (centres undefined)	-	-	-	-	-	.
Cc1ccc(C(=O)N2CCc3cc4c(cc3C2C)OCCCO4)cc1 (centres undefined)	-	-[9.26 µM]	-	-	-	.
Cc1ccn2c(NC3CCCC3)c(-c3ccncc3)nc2c1	-	-	-	-	-	-
COc1ccccc1-c1nc(SCc2ccccn2)n[nH]1	?	?	?	?	?	-
Cc1cc(C)cc(OCC(=O)Nc2ccc(N3CCCCC3)cc2)c1	-	-	-	-	?	.
Cc1ccccc1C(=O)NCCCc1ccccc1	?	-	-	-	?	13µM
N#Cc1c(NC(=O)CSc2nnc(-c3ccccc3)o2)sc2c1CCCC2	-	-	-	-	-	?
SMILES	FLuc modulator	ELG1 genotox	Rab9 promoter act	NPC1 promoter act	ELG1 DNA repair	SMN2 splice enh
COc1cccc(NC(=O)Nc2ccc(Br)cn2)c1	?	?	3.2µM	?	?	.
Cc1ccc(/C=C2\SC(=O)N(CCC(=O)N3CCN(C)CC3)C2=O)cc1	13µM	?	-	?	?	.
Cc1nc2cc(NC(=O)c3ccc(Cl)cc3)ccc2n1C	4.3µM	1µM	0.28µM	0.28µM	?	.
CC(=O)c1ccc(NC(=O)CSc2ccc3nc(-c4ccccc4)cn3n2)cc1	12µM	.	.	.	.	.
COc1ccc(C(=O)N2CCc3cc(OC)c(OC)cc3C2c2ccc(OC)c(OC)c2)cc1 (centres undefined)	-	-	-	-	-	.
CSc1nnc2c3ccccc3n(CCc3ccccc3)c2n1	-	-	-	-	-	4µM
CCOc1ccc(-c2[nH]ncc2-c2ccccc2)c(O)c1	-	-	-	-	-	.
CC(C)CN1C(=O)c2ccc(C(=O)Nc3ccc(O)cc3C(=O)O)cc2C1=O	6µM	-	-	-	-	.
CC1(C)CC(NC(=O)c2ccccc2F)CC(C)(C)N1	-	-	-	-	-	.
COc1ccc(NC(=O)CSc2nc3ccccc3n2-c2ccccc2)c([N+](=O)[O-])c1	-	-	-	-	?	-
COc1ccc(-c2nnc(NC(=O)c3c(OC)cccc3OC)s2)cc1	?	-	-	-	-	.
O=C(/C=C\c1ccc(-c2cccc([N+](=O)[O-])c2)o1)N1CCOCC1	?	?	3.5µM	?	-	.
COC(=O)c1sccc1NC(=O)Nc1cccc(C)c1C	-	-	-	-	-	.
CC(=O)c1ccc(N2CCN(C(=O)CCC(=O)c3cccs3)CC2)cc1	-	-	-	-	-	-
O=S(=O)(c1cccs1)N1CCN(Cc2nc3ccccc3s2)CC1	16.9µM	-	-	-	?	-
CCOc1ccc(Nc2oc(-c3ccc(Cl)cc3)nc2C#N)cc1	?	?	-	-	?	?
CN1CCCCCC1=NC1=C(C#N)CCCC1	-	-	-	-	-	-
c1ccc(-c2cn(CC3CCCCC3)nn2)cc1	15µM	?	2.2µM	3.5µM	?	.
COc1ccc(-c2csc(Nc3ccc(S(N)(=O)=O)cc3)n2)cc1	?	-	-	-	16µM	-
CCn1c(SCC(=O)Nc2ccc(N(C)C)cc2)nnc1C1CC1	-	-	-	-	-	.
O=C1NC(c2cccc(Br)c2)=N/C1=C\c1ccco1	11µM	-	?	?	?	-
CCc1ccc(-n2c(=O)c3ccccc3n(CC(=O)C(C)(C)C)c2=O)cc1	-	-	-	-	-	-
O=C(Nc1ccc2c(c1)CCC2)Nc1ccc(F)cc1F	?	?	0.79µM	1.3µM	?	.
Cc1ccc(/C=C2\OC(=O)c3ccccc32)cc1	1.1µM	?	-	-	?	?
Cc1noc(C)c1COc1ccccc1C(=O)N1CCN(S(=O)(=O)c2ccccc2F)CC1	-	23µM	-	-	?	.
